This note sets out measurements from the supplement of paper PMC10811239.

The test system of the experiment is LEGO organoid PT (PTEN-/-; TP53-/-). Put plainly: bioluminescence (viable cell) signal fold change after vs before treatment, normalised to DMSO (ratio); higher = more tumour cell growth / less inhibition. The conditions noted are these: 10 µM; treatment time 6 days. As for the experimental part: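 Luc2-labelled iPSC-derived glioblastoma-like organoids (LEGOs, genotypes PT = PTEN-/-;TP53-/-, PTCC = plus CDKN2A/B-/-, PTN = plus NF1-/-) were treated with 10 uM drug for 6 days (applied every other day) at 37 C. Bioluminescence imaging was done before treatment and 2 days after the last dose. BLI signals were normalised to the DMSO control on the same day and then to the pre-treatment signal (N=3).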
In the case of `COc1cc2ncnc(Nc3ccc(F)c(Cl)c3)c2cc1NC(=O)/C=C/CN1CCCCC1` [Dacomitinib], the bioluminescence came to 0.37.

Take `COc1cccc2c1C(=O)c1c(O)c3c(c(O)c1C2=O)C[C@@](O)(C(=O)CO)C[C@@H]3O[C@H]1C[C@H](N)[C@@H](O)[C@H](C)O1.Cl` [Epirubicin hydrochloride]: the bioluminescence is 0.

Turning to `COCCCC/C(=N\OCCN)c1ccc(C(F)(F)F)cc1.O=C(O)/C=C\C(=O)O` [Fluvoxamine maleate], the bioluminescence worked out at 1.22.

Regarding `C[C@H]1C[C@@H]2[C@H]([C@@H](O)C[C@@]3(C)[C@H]2CC[C@]3(O)C(=O)CO)[C@@]2(C)C=CC(=O)C=C12` [Methylprednisolone], the bioluminescence came out at 1.3.

`Cl.Cc1ccsc1\C(=C\CCN1CCC[C@H](C1)C(O)=O)c1sccc1C` [Tiagabine hydrochloride]: the bioluminescence turned out to be 1.04.

`Nc1ncnc2c1ncn2[C@@H]1O[C@H](CO)[C@@H](O)[C@H]1O` [Adenosine]: the bioluminescence stood at 2.1.

In the case of `COc1ccc(Cl)cc1C(=O)NCCc1ccc(S(=O)(=O)NC(=O)NC2CCCCC2)cc1` [Glyburide], the bioluminescence worked out at 2.23.

Turning to `CC(=O)Nc1ccc(O)cc1` [Acetaminophen], the bioluminescence is 1.19.

In the case of `C[C@H](C(=O)O)c1cccc(C(=O)c2ccccc2)c1` [(S)-(+)-Ketoprofen], the bioluminescence came to 0.793.

`CC(C)c1c(C(=O)Nc2ccccc2)c(-c2ccccc2)c(-c2ccc(F)cc2)n1CC[C@@H](O)C[C@@H](O)CC(=O)[O-].CC(C)c1c(C(=O)Nc2ccccc2)c(-c2ccccc2)c(-c2ccc(F)cc2)n1CC[C@@H](O)C[C@@H](O)CC(=O)[O-].[Ca+2]` [Atorvastatin Calcium]: the bioluminescence was 1.09.

On to `CCN(CC)C(=O)[C@]1(c2ccccc2)C[C@@H]1CN.Cl` [Milnacipran hydrochloride], for which the bioluminescence was determined as 1.54.

For `C#CCN[C@@H]1CCc2ccccc21.CS(=O)(=O)O` [Rasagiline Mesylate], the bioluminescence worked out at 0.604.

For `CN(C)CCc1c[nH]c2ccc(Cn3cncn3)cc12.O=C(O)c1ccccc1` [Rizatriptan benzoate], the bioluminescence turned out to be 0.898.

With `CCN(CC)CC(=O)Nc1c(C)cccc1C.Cl` [Lidocaine hydrochloride], the bioluminescence was found to be 1.49.

Turning to `COc1ccccc1OCC(O)COC(N)=O` (stereo not given) [Methocarbamol], the bioluminescence worked out at 0.829.

Take `Cc1cc(C)cc(OCC2CNC(=O)O2)c1` (stereo not given) [Metaxalone]: the bioluminescence was found to be 1.24.

With `Nc1ccn([C@@H]2CS[C@H](CO)O2)c(=O)n1` [Lamivudine], the bioluminescence stood at 0.906.

With `CCc1cc2c(cc1N1CCC(N3CCOCC3)CC1)C(C)(C)c1[nH]c3cc(C#N)ccc3c1C2=O` [Alectinib], the bioluminescence turned out to be 1.13.

As to `CN(C)CCC=C1c2ccccc2COc2ccccc21.Cl` [Doxepin hydrochloride], the bioluminescence was 1.71.

As for `CC(=O)[C@H]1CC[C@H]2[C@@H]3CCC4=CC(=O)CC[C@]4(C)[C@H]3CC[C@]12C` [Progesterone], the bioluminescence came out at 0.82.

With `Nc1[nH]c(=O)ncc1F` [Fluorocytosine], the bioluminescence was 2.51.

On to `C=C/C=C/C[C@@H](C)[C@@H](O)[C@H]1C(=O)N[C@@H](CC)C(=O)N(C)CC(=O)N(C)[C@@H](CC(C)C)C(=O)N[C@@H](C(C)C)C(=O)N(C)[C@@H](CC(C)C)C(=O)N[C@@H](C)C(=O)N[C@H](C)C(=O)N(C)[C@@H](CC(C)C)C(=O)N(C)[C@@H](CC(C)C)C(=O)N(C)[C@@H](C(C)C)C(=O)N1C` [Voclosporin], for which the bioluminescence was found to be 0.414.

As for `CCC(C)n1ncn(-c2ccc(N3CCN(c4ccc(OC[C@H]5CO[C@](Cn6cncn6)(c6ccc(Cl)cc6Cl)O5)cc4)CC3)cc2)c1=O` (stereo not given in full) [Itraconazole], the bioluminescence was 1.69.

In the case of `CCCC(CCC)C(=O)O.CCCC(CCC)C(=O)[O-].[Na+]` [Divalproex Sodium], the bioluminescence came to 0.727.

On to `Cl.Clc1cccc(Cl)c1NC1=NCCN1` [Clonidine hydrochloride], for which the bioluminescence came out at 1.1.

For the molecule `CS(=O)(=O)OCCCCOS(C)(=O)=O` [Busulfan], the bioluminescence came out at 2.15.

In the case of `Cc1cc(NS(=O)(=O)c2ccc(N)cc2)no1` [Sulfamethoxazole], the bioluminescence came out at 3.73.

As for `CC(=O)N[C@@H](CS)C(=O)O` [Acetylcysteine], the bioluminescence amounted to 1.23.

Regarding `Clc1ccc(COC(Cn2ccnc2)c2ccc(Cl)cc2Cl)c(Cl)c1.O=[N+]([O-])O` (stereo not given) [Miconazole nitrate], the bioluminescence stood at 0.225.

Turning to `Nc1nc(=O)c2c(CCc3ccc(C(=O)N[C@@H](CCC(=O)[O-])C(=O)[O-])cc3)c[nH]c2[nH]1.Nc1nc(=O)c2c(CCc3ccc(C(=O)N[C@@H](CCC(=O)[O-])C(=O)[O-])cc3)c[nH]c2[nH]1.O.O.O.O.O.[Na+].[Na+].[Na+].[Na+]` [Pemetrexed Disodium Hydrate], the bioluminescence is 1.33.

In the case of `OC(Cn1cncn1)(Cn1cncn1)c1ccc(F)cc1F` [Fluconazole], the bioluminescence stood at 1.04.

Regarding `C[N+](C)(C)CCO.[Cl-]` [Choline chloride], the bioluminescence is 1.48.

For the molecule `CCC1=CC2CN(C1)Cc1c([nH]c3ccccc13)[C@](C(=O)OC)(c1cc3c(cc1OC)N(C)[C@H]1[C@@](O)(C(=O)OC)[C@H](OC(C)=O)[C@]4(CC)C=CCN5CC[C@]31[C@@H]54)C2.O=C(O)[C@H](O)[C@@H](O)C(=O)O.O=C(O)[C@H](O)[C@@H](O)C(=O)O` (stereo not given in full) [Vinorelbine ditartrate], the bioluminescence came to 0.558.

As for `NS(=O)(=O)Cc1noc2ccccc12` [Zonisamide], the bioluminescence came to 0.521.

As for `Cl.O=c1n(CCCN2CCN(c3cccc(Cl)c3)CC2)nc2ccccn12` [Trazodone hydrochloride], the bioluminescence was found to be 1.97.

Regarding `COC(=O)C1=C(C)NC(C)=C(C(=O)OCCN(C)Cc2ccccc2)C1c1cccc([N+](=O)[O-])c1.Cl` (stereo not given) [Nicardipine hydrochloride], the bioluminescence came out at 0.99.

As for `O=C1CCC(N2C(=O)c3ccccc3C2=O)C(=O)N1` (stereo not given) [Thalidomide], the bioluminescence came to 3.97.

On to `S=c1nc[nH]c2nc[nH]c12` [Mercaptopurine], for which the bioluminescence worked out at 4.23.

On to `FC(F)(F)C(Cl)Br` (stereo not given) [Anestan], for which the bioluminescence was found to be 1.01.

For the molecule `CN1[C@@H]2CCC[C@H]1C[C@@H](NC(=O)c1nn(C)c3ccccc13)C2.Cl` [Granisetron hydrochloride], the bioluminescence is 0.715.
